Source: PubChem (National Center for Advancing Translational Sciences (NCATS))
Only a selection was taken, and hits are over-represented in it overall.
HTT cytoprotect – Huntington cell model cytoprotection by ATP luminescence. PC12 HTT-Q103 induced, cytoprotection, ATP luminescence, 40 h. Potency, µM (series often up to 56.4 µM), without a hit: cytoprotection (ATP increase), actives largely listed as activators. 0.14% of 230,000 active. AID 1471; note: potency is the fitted concentration of half-maximal effect; % of control where 0% means no effect; nearly all actives have a fitted effect of over 45% in size
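Compounds were screened for protection of PC12 cells against cell death after tebufenozide induction (100 nM final) of mutant Huntingtin exon 1 (Q103) fused to GFP.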
PNC inhibitor – blocks assembly of the perinucleolar compartment; 3.1% of 140,000 active; activity change (PNC), negative = inhibition, % at 10 µM; PC3M PTB-GFP, PNC prevalence imaging, 16 h; stronger effect = lower value; AID 2417;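 active = readout at or below -70, meaning at least 70% loss of cells showing the perinucleolar compartment, a nuclear body marking cancer cells; inconclusive = readout between -30 and a set limit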;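 note: plate controls were DMSO wells for no effect and camptothecin positive control wells for full effect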
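PC3M cells stably expressing PTB-GFP, 750–1000 cells/well, treated 16 h at 37 °C with compound (23 nl of library stock), in duplicate. After paraformaldehyde fixation and Hoechst stain, imaged at 20x; PNC prevalence scored by image analysis.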
HTT aggregate – mutant huntingtin aggregation inhibition; PC12 HttQ103-GFP aggregates, Acumen cytometry, 40 h; Potency, µM (highest dose often 46.1 µM), for the others: at the top dose activity change, negative = inhibition, actives largely listed as inhibitors; 1.1% of 220,000 active; note: potency is the fitted concentration of half-maximal effect; % is set by controls: 0 for no effect and ±100 for the full control effect; nearly all actives have a fitted effect of over 60% in size
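Multiplexed with ATP-based cell death, this channel scores GFP aggregates in PC12 cells expressing inducible HTTex1-Q103-GFP. Induction used 100 nM tebufenozide; compounds were tested in concentration series.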
Starred values were filed as active, the others as inactive; ? = inconclusive; · = no result given; [ ] = another dose, or the depositor's remark. Unless noted, calls come from the whole dose curve; as a rule, active = well fitted curve in the direction sought with a large enough effect; inconclusive = small, poorly fitted or top-dose-only effect, or another doubt; inactive = no such curve, though single readings can be large; an effect the other way counts as inactive or inconclusive.

SMILES | HTT cytoprotect | PNC inhibitor | HTT aggregate
CC(C)(C)c1ccc(C(=O)NCCCN2CCN(CCCNC(=O)c3ccc(C(C)(C)C)cc3)CC2)cc1 | -54%[10 µM] | 76 | 7.1µM*
O=C(Nc1cccc(O)c1)c1cccc(S(=O)(=O)N2CCCC2)c1 | 2.8µM* | ? | -17%
Cc1ccc(OCc2nnc(SCCN3CCOCC3)n2C)cc1 | -2%[10 µM] | -9 | -8%
Cc1cc(C)cc(NC(=O)C(=O)NCCc2c[nH]c3ccccc23)c1 | -15% | · | 1%
O=C(NCC(=O)N(c1cccnc1)C(C(=O)NC1CCCC1)c1cccs1)c1cccs1 (centres undefined) | 14%[10 µM] | · | 5%[9.22 µM]
Cc1ccc(Nc2c([N+](=O)[O-])c(=O)n(C)c3ccccc23)cc1 | 1%[10 µM] | · | 4%[9.22 µM]
NS(=O)(=O)c1ccc(CNC(=O)c2cc(-c3ccccc3)nc3ccccc23)cc1 | 5%[10 µM] | · | -1%[9.22 µM]
COc1ccc(S(=O)(=O)NCC2CCCN(C(=O)c3cccs3)C2)cc1 (centres undefined) | 24%[10 µM] | · | ?
CCN(CC)C(=O)CN(C#N)c1nc(C)cc(C)n1 | -17%[10 µM] | -3 | 2%
Cc1ccc(C)c2c(SC(C)C(=O)NCc3ccco3)nc(-c3ccccc3)nc12 (centres undefined) | 6%[10 µM] | -100* | 8%[9.22 µM]
O=c1c(-c2cccc(F)c2)nc2cncnc2n1Cc1ccc(F)cc1 | -3% | · | ·
CCN(CC)c1ccc(/C=N/N2CCN(Cc3ccccc3Cl)CC2)c(O)c1 | -2%[10 µM] | · | -7%[9.22 µM]
COc1ccc(N(C)S(=O)(=O)c2cccc(C(=O)OC(C(=O)Nc3cc(C)cc(C)c3)c3ccccc3)c2)cc1 (centres undefined) | · | -102* | 15%
CCc1cc(C(=O)NNC(=S)Nc2cc(C)ccc2C)cs1 | 22%[10 µM] | 6 | -27%
CCOc1ccc(CN2CCN(C/C=C/c3ccc(OC)cc3)CC2CCO)cc1 (centres undefined) | 28%[10 µM] | · | 12%[9.22 µM]
O=C(COC(=O)c1ccco1)Nc1ccc2c(c1)OCO2 | -10% | 21 | 3%
CC1OC(OC2CCC3(C)C(CCC4C3CC(O)C3(C)C(C5=CC(=O)OC5)CCC43O)C2)CC(O)C1OC1CC(O)C(OC2CC(O)C(OC3OC(CO)C(O)C(O)C3O)C(C)O2)C(C)O1 (centres undefined) | 18% | · | -10%
Cn1c(=O)[nH]c(Nc2ccc(F)cc2)c([N+](=O)[O-])c1=O | · | -109* | -8%
COc1ccccc1NC(=O)COC(=O)c1ccccc1OCC(=O)Nc1ccc(SC(F)F)cc1 | · | 15 | -13%
C=CCNC(=S)NCc1ccccc1 | -6%[10 µM] | · | -8%[9.22 µM]
O=C(CNCC1CCCO1)Nc1ccccc1-n1cccc1 (centres undefined) | 18%[10 µM] | ? | 2%
Cc1cc(C)n2nc(-c3ccco3)nc2n1 | -29% | · | -20%
COc1cc(S(=O)(=O)N2CCC(c3nc4ccccc4s3)CC2)ccc1S(=O)(=O)NC1CCCC1 | 16%[10 µM] | -100* | -5%
CC1(C)CC(=O)C2=C(C1)NC(=O)CC2c1ccccc1F (centres undefined) | -16% | 29 | -2%
Cc1ccc(NCCC(=O)c2cccc([N+](=O)[O-])c2)c(C)c1 | 22%[10 µM] | -84* | -24%
SMILES | HTT cytoprotect | PNC inhibitor | HTT aggregate
O=C(Nc1ccccc1)c1ccc(NCc2ccco2)c(S(=O)(=O)N2CCOCC2)c1 | 1% | -88* | 10%
CN=C(NC1CCCCC1)c1ccc(Cl)cc1 | · | -103* | 8%
Cc1nc2ccccc2c(=O)n1NS(C)(=O)=O | -2% | -112* | 17%
Cn1c(=O)c2c(nc(NCc3ccco3)n2CCc2ccccc2)n(C)c1=O | -21% | -5 | 13µM*
COc1ccc(OC)c(NC(=O)CNC(=O)Cn2c(C)cc3ccccc3c2=O)c1 | 17% | -19 | 23%[9.22 µM]
COc1ccc(NC(=S)Nc2ccc(Oc3ccccc3)cc2)cc1 | -33% | 46 | ?
Cc1ccc(NC(=O)Nc2nnc(-c3ccncc3)s2)cc1C | -25%[10 µM] | · | -14%[9.22 µM]
CC(=O)c1cccc(NC(=O)NC2CC3CCCC(C2)N3CC(C)C)c1 (centres undefined) | 14%[10 µM] | -100* | 7%
CCOc1ccc(S(=O)(=O)N2CCN(C(=S)NCc3ccccc3)CC2)cc1 | 11%[10 µM] | · | 8%[9.22 µM]
O=C(N/N=C1/C(=O)c2cccc3cccc1c23)c1ccc(Cl)cc1 | -51% | 2 | ?
CCOCCCNC(=O)C(Cc1ccccc1)NS(=O)(=O)c1cccc2nsnc12 (centres undefined) | -7% | · | -11%
COc1cccc(/C=N/NC(=O)CNC(=O)c2ccc3c(c2)OCCO3)c1O | 0%[10 µM] | -4 | 35µM*
COc1cc(N2C(=O)NC3CC2(C)Oc2ccccc23)cc(OC)c1OC (centres undefined) | 1% | 26 | 2%
COc1cc(C(=O)NC(CCSC)C(=O)OCC(=O)NC(=O)C2CCCCC2)cc(OC)c1OC (centres undefined) | -29% | · | 9%
Cc1ccc(-n2c(C)c([N+](=O)[O-])c3ccc(O)c(CN(C)C)c32)cc1 | -4% | 8 | 2.5µM*
Nc1nnnn1/N=C/c1ccc(N2CCCCC2)c([N+](=O)[O-])c1 | 0%[1.9 µM] | -2 | 18%
CC1=C(C(=O)O)N2C(=O)[C@@H](NC(=O)[C@@H](N)C3=CCC=CC3)[C@@H]2SC1 | 5%[1.9 µM] | · | ·
Cc1ccccc1-c1nc(CN2CCSCC2)c(C)o1 | 8%[10 µM] | · | 1%[9.22 µM]
Cc1nc2cnc(Nc3ccccc3)nc2n(C2CC2)c1=O | -24% | · | ·
NC(=O)c1ccccc1NC(=S)NC(=O)CCc1ccccc1 | -2%[10 µM] | -108* | 27%
O=C(N/N=C1\CCCc2ccccc21)c1ccccc1Cl | -50% | · | 5%
CCCCNS(=O)(=O)c1ccc(S(=O)(=O)NCc2ccncc2)cc1 | · | ? | 7.9µM*
O=C(Nc1ccc(Cl)cc1)N[C@@H]1c2c(ccc3ccccc23)OC[C@@H]1CO | -22% | -106* | -15%
Cc1cccc2cc(CN(Cc3ccc(F)cc3)Cc3nnnn3C3CCCC3)c(=O)[nH]c12 | -29% | -18 | 2%
Cc1cccc(-c2nc(=S)c3c(n2Cc2ccco2)CCCC3)c1 | 4% | ? | ?
SMILES | HTT cytoprotect | PNC inhibitor | HTT aggregate
Cn1c(=O)c(C(=O)COC(=O)c2cc(C(F)(F)F)nc3c(C(F)(F)F)cccc23)c(N)n(CC2CC2)c1=O | -8% | 45 | -13%
CN(C)c1cc[n+](CC(=O)Nc2c(Cl)cc(Cl)cc2Cl)cc1 | 9%[10 µM] | · | 2%[9.22 µM]
O=C(Oc1cccnc1)c1cc(S(=O)(=O)N2CCOCC2)ccc1Cl | 3% | 18 | ?
NNc1ccc(Cc2ccc(Cl)cc2Cl)nn1 | -5%[10 µM] | · | ?
CCOC(=O)Cc1nnc2c(Nc3ccccc3F)nc3nonc3n12 | -1%[10 µM] | ? | 16µM*
COc1cccc(/C=N/NC(=O)CSc2nnc(C)n2-c2ccccc2)c1O | -54% | 34 | 7.9µM*
COC(=O)c1cccc(N(C(=O)CNC(=O)c2ccco2)C(C(=O)NC2CCCC2)c2ccco2)c1 (centres undefined) | -15%[10 µM] | 28 | 10%
CCCn1c(SCC(=O)N2CCc3ccccc32)nnc1-c1ccco1 | 3% | -12 | -16%[9.22 µM]
COc1ccc(N2C(=O)[C@@H]3[C@H](C2=O)[C@H](C(C)=O)N2c4ccccc4C=C[C@@H]32)cc1 | -19%[10 µM] | · | -12%[9.22 µM]
CCCOc1ccc(CC(=O)NCC2(c3ccccc3)CCOCC2)cc1OC | -1% | 62 | -24%
CCOc1ccc(N=c2cc(-c3ccc(OC)cc3)oc3ccccc23)cc1 | -8%[10 µM] | -28 | 3.2µM*
CN1CCN(c2nc(-c3ccccc3)nc(-c3ccc(F)cc3)c2C#N)CC1 | · | · | -3%
N#Cc1ccc(S(=O)(=O)N2CCN(c3ncccn3)CC2)cc1 | -21%[10 µM] | · | 0%[9.22 µM]
COC(=O)CC1C(=O)NC2CCCCC2N1C(=O)c1ccccc1 (centres undefined) | -13% | -23 | 0%
CC(=O)Oc1ccccc1N(C(C)=O)S(=O)(=O)c1ccc(C)cc1 | -1% | · | -10%
